KB-3-1 tox = KB-3-1 parental cell cytotoxicity; Potency, µM (series often up to 46.1 µM), usual class: cytotoxic; KB-3-1 viability, CellTiter-Glo ATP luminescence, 72 h; 400,000 tested, 1.4% active; AID 1347075; also: % is scaled to controls: 0 for no effect and ±100 for the full control effect; nearly all actives have a fitted effect of over 60% in size
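Parental KB-3-1 adenocarcinoma cells in phenol-red-free DMEM with 10% FBS were pin-treated with compounds at several concentrations, incubated 72 h at 37 °C, and viability read by CellTiter-Glo luminescence; concentration-effect curves were fitted after normalization.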
MCF10A rerep = induces DNA re-replication in MCF 10a normal breast cells; 350,000 tested, 2.9% active; AID 624296; Potency, µM (series often up to 46.1 µM), inactives show top-dose activity, positive = re-replication, actives largely listed as activators; MCF 10A DNA re-replication, Hoechst nuclear intensity, 48 h; also: % of control where 0% means no effect; nearly all actives have a fitted effect of over 50% in size
KB-V1 MDR tox = kills drug-selected multidrug resistant KB-V1 cells; KB-V1 MDR cells viability, CellTiter-Glo, 72 h; Potency, µM (titrated, usually from 46.1 µM), hits mostly cytotoxic; 400,000 tested, 3.4% active; AID 1347076; also: % is scaled to controls: 0 for no effect and ±100 for the full control effect; nearly all actives have a fitted effect of over 60% in size
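KB-V1 cells (P-gp-expressing MDR subline of KB-3-1) in phenol-red-free DMEM with 10% FBS were exposed to library compounds over a concentration series for 72 h at 37 degrees C. Viability read by CellTiter-Glo luminescence; concentration-effect curves fitted after normalization.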
SW480 rerep = induces DNA re-replication in SW480 colon adenocarcinoma cells | SW480 DNA re-replication, Hoechst DNA content imaging, 48 h | 340,000 tested, 1.8% active | AID 624297 | Potency, µM (top dose mostly 46.1 µM), inactives show at the top dose re-replication activation, hits mostly activators; also: % of control where 0% means no effect; nearly all actives have a fitted effect of over 55% in size
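Readout is total intensity of Hoechst-stained nuclei, excited at 405 nm and collected at 500-530 nm. Compound treatment lasted 48 hr at 37 C in 5% CO2 before staining.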
ELG1 DNA repair = inhibitors of ELG1-dependent DNA repair in HEK293T cells | HEK293T ELG1-luciferase reporter, luminescence, 16 h; DNA damage induced by 5-fluorouridine | Potency, µM (highest dose often 46.1 µM), for inactives: at the highest dose activity change, negative = inhibition, actives largely listed as inhibitors | 330,000 tested, 2.3% active | AID 504467; also: % is scaled to controls: 0 for no effect and ±100 for the full control effect; nearly all actives have a fitted effect of over 55% in size
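Overnight (16 hr) co-exposure of 2,000 cells/well to 5-fluorouridine and compound at 37 °C preceded detection. Luciferase was quantified via ONE-Glo luminescence; loss of signal denotes inhibition.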
* = called active by the depositor; i = inactive; u = inconclusive; x = no result shown; ! = not active in a repeat. This is a sample that favours compounds with a hit; in the whole collection about 8.2% have one here. Calls follow the shape of the dose curve; as a rule, active = well fitted curve in the direction sought with a large enough effect; inconclusive = small, poorly fitted or top-dose-only effect, or another doubt; inactive = no such curve, though single readings can be large; an effect the other way counts as inactive or inconclusive. Potency is read from the fitted curve at half-maximal effect.

SMILES	KB-3-1 tox	MCF10A rerep	KB-V1 MDR tox	SW480 rerep	ELG1 DNA repair
CCc1nc(SCC(=O)Nc2ccccc2Cl)n[nH]1	i	-4.5%	i	9.2µM*	5.4%
CCN(c1ccccc1)S(=O)(=O)c1ccc(C(=O)Nc2cccc(C)n2)cc1	u	-0.2%	i	-12.7%	u
OCCN1CCN(CC(O)COC(c2ccc(F)cc2)c2ccc(F)cc2)CC1 (stereo not drawn)	i	23.1µM*	i	16.4%	2.0%
Cc1cc(C2(c3ccc(O)c(C)c3)OC(=O)c3ccccc32)ccc1O	i	u	i	u	0.4%
O=C(/C=C/c1ccco1)Nc1ccccn1	5.8µM*	14.6µM*	u	5.17µM*	u
CC(C)[C@@H](CSc1ccccc1)N1CCN(Cc2ccccc2)CCC1=O	i	15.4%	u	9.6%	u
O=C(Oc1cccc2cccnc12)c1ccco1	u	u	u	u	1.6%
CC(=O)Nc1ccc(S(=O)(=O)Nc2nnc(C)s2)cc1	i	x	i	x	x
NS(=O)(=O)c1cccc(NC(=S)NC(=O)C23CC4CC(CC(C4)C2)C3)c1	i	u	18.4µM*	2.7%	10.7%
Cc1cccc(NC(=O)c2cccc(S(=O)(=O)Nc3c(C)n(C)n(-c4ccccc4)c3=O)c2)c1	i	0.5%	14.6µM*	-1.9%	x
CCOC(=O)C1=Nc2ccccc2C1=[N+]=[N-]	u	2.59µM*	2.59µM*	u	u
COc1ccccc1C1C=C(c2ccccc2)Nc2nnnn21 (stereo not drawn)	13µM*	7.31µM*	8.2µM*	u	0.8%
Cc1ccc(NC(=O)c2cc(S(=O)(=O)N3CCOCC3)c(Br)s2)cc1	u	1.1%	23.1µM*	2.1%	u
CCN(CC)S(=O)(=O)c1cccc(C(=O)NCC2CCCCC2)c1	u	6.8%	11.6µM*	-1.1%	-20.3%
Cc1cc(N2C(=O)C3C4c5ccccc5C(c5ccccc54)C3C2=O)no1 (stereo not drawn)	i	u	8.2µM*	6.2%	u
COc1ccc(N(Cc2cccs2)C(=O)COc2ccc(C(C)C)cc2)cc1	i	x	u	x	x
CC(C)(C)NC(=O)C1C(c2ccccc2)=Nc2ccccc2N1C(=O)c1ccc(C(F)(F)F)cc1 (stereo not drawn)	i	x	u	x	x
COc1cc2c(cc1OC)CN(C(=O)c1cc3ccccc3oc1=O)CC2	u	u	4.61µM*	u	-24.0%
Cn1c(=O)c(C(=O)NC2CCCCCC2)c(O)c2ccccc21	i	2.6%	i	9.0%	27.2%
COc1cc(C)c(C(C)C)cc1S(=O)(=O)n1cnc(C)c1	5.17µM*	u	u	5.17µM*	18.7%
Cn1cc([N+](=O)[O-])c(C(=O)Nc2sc3c(c2C#N)CCC3)n1	u	3.66µM*	u	u	-6.4%
Oc1cc(NCc2ccc(F)cc2)cc2cccnc12	6.51µM*	u	i	u	u
Cc1cc(C)n(CC(O)COc2ccc(Cl)cc2)n1 (stereo not drawn)	i	u	i	2.5%	-7.5%
N#Cc1c(N)nc(N)nc1Nc1ccc(Br)cc1	u	3.5%	13µM*	3.4%	u
COc1ccc(CNC(=O)CCC(=O)Nc2nnc(CC(C)C)s2)cc1	i	0.0%	i	2.91µM*	0.1%
SMILES	KB-3-1 tox	MCF10A rerep	KB-V1 MDR tox	SW480 rerep	ELG1 DNA repair
CCOc1ccc(CNC(=O)c2ccc3nc(N4CCOCC4)sc3c2)cc1	i	2.1%	i	2.6%	-2.8%
COc1cc(N(C)C)ccc1/C=C1\C=Cc2ccccc21	i	x	i	x	x
CC(C)(C)NC(=O)C(c1ccnc2ccccc12)n1c(=O)c(-c2ccco2)nc2ccccc21 (stereo not drawn)	i	x	i	x	x
S=c1[nH]nc(-c2cccc(Cl)c2)n1/N=C/c1ccc(-c2ccccc2Br)o1	u	11.9%	i	-4.5%	u
COc1cc2ccc(=O)oc2cc1O	i	u	i	14.6µM*	6.8%
CCOc1ncccc1C(=O)N1CCN(c2cc(Cl)ccc2C)CC1	2.06µM*	14.6µM*	0.82µM*	0.651µM*	u
Cc1ccc(S(=O)(=O)N/N=C2/CC(c3ccccc3)Oc3ccccc32)cc1[N+](=O)[O-] (stereo not drawn)	i	u	i	17.2%	u
Nc1[nH]c(=S)nc2nnsc12	u	x	i	x	x
Cc1ccc(O)c(C(=O)c2cc(C#N)c(=O)n(-c3nccs3)c2)c1	u	11.6µM*	u	14.1%	19.0%
COc1cc(C(=O)N/N=C/c2sc(N3CCOCC3)nc2-c2ccccc2)cc(OC)c1OC	i	15.2%	i	-3.4%	11.6µM*
COc1ccc(NC(=O)c2cc(-c3ccccc3Cl)on2)cc1	i	2.8%	u	-2.8%	u
Cc1nc2ccc(NC(=S)NCc3ccccc3)cc2nc1C	i	3.9%	u	-0.6%	u
COc1ccc(CN(C)C(=O)C23CC4CC(CC(Cl)(C4)C2)C3)c(OC)c1OC	i	-6.0%	i	-2.7%	25.9µM*
O=S(=O)(O)O	x	7.4%	x	11.3%	x
CC(C)c1ccc(S(=O)(=O)c2nnn3c2nc(N2CCCC2)c2sccc23)cc1	i	x	i	x	x
CCN1C(=O)/C(=C\c2cn(CCC#N)nc2-c2ccc(F)cc2)SC1=S	i	-2.5%	i	3.6%	14.6µM*
CCN(CC)S(=O)(=O)c1ccc(N2CCOCC2)c(NC(=O)Cc2ccccc2F)c1	i	15.4%	i	-2.8%	18.4µM*
CCOC(=O)/C(=C/C=C1\Sc2cc(C)c(C)cc2N1CC)C(C)=O	u	21.3%	u	-9.1%	u
CC1(C(=O)NS(=O)(=O)c2ccc(Cl)s2)CCN1C(=O)C1(c2ccc(Cl)cc2)CC1 (stereo not drawn)	i	x	i	x	x
O=C(c1cccc(Cl)c1)N(Cc1cccc(F)c1)C1CCS(=O)(=O)C1 (stereo not drawn)	i	x	i	x	x
Cn1c(=O)n(Cc2ccc(Cl)cc2)c(=O)c2c1nc1n2CCN1Cc1ccco1	u	6.5%	11.6µM*	-0.9%	25.9µM*
CCCCCOc1ccc(C(=O)CCC(=O)NNC(=O)c2ccncc2)cc1	i	-3.0%	i	3.1%	u
CCCC1CC(C(=O)Nc2ccccc2)C(=O)O1 (stereo not drawn)	i	u	i	18.3%	x
FC(F)(F)c1cccc(N2CCN(c3nnnn3-c3ccccc3)CC2)c1	i	12.6%	u	10.6%	-10.5%

Assay outcomes: PubChem, National Center for Advancing Translational Sciences (NCATS)
